Most compounds without a hit are left out; they make up all but 3% or so of the library.
Tau FP inhib = blocks human tau fibril formation measured by polarization; Potency, µM (top dose mostly 57.7 µM), for the others: at the top dose activity, negative = inhibition, actives largely listed as inhibitors; 280,000 compounds, 0.39% hits; P10636; K18 P301L tau heparin fibrillization, Alexa594 FP, 6 h; AID 1468; note: potency is the fitted concentration of half-maximal effect; nearly all actives have a fitted effect of over 55% in size
Target sequence (P10636 561-689 P618L limits assumed): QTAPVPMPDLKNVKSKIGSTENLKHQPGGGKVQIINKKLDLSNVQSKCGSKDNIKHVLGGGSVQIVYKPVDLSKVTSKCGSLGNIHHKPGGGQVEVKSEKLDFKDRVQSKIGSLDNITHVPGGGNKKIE
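Human K18 P301L fragment (15 uM unlabeled plus 0.24 uM Alexa 594-labeled) in 100 mM sodium acetate pH 7 with compound, aggregation induced by 20 uM heparin for 6 hr at 37 C. ThT (30 uM) added for 1 hr, then Alexa 594 FP read.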
Tau fluor cs = counter-screen for tau fibril formation inhibitors. tau K18 P301L Alexa594 fluorescence, heparin fibrillization. 280,000 compounds, 0.93% hits. Potency, µM (top dose mostly 57.7 µM), for inactives: top-dose activity change, negative = decrease; note: potency is the fitted concentration of half-maximal effect; nearly all actives have a fitted effect of over 55% in size
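Human tau K18 P301L (15 uM unlabeled, 0.24 uM Alexa 594-labeled) in 100 mM sodium acetate pH 7 with 20 uM heparin, 6 hr at 37 C. ThT 30 uM added, 1 hr ambient; Alexa 594 FP and total fluorescence read at 555/632 nm.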
Tau fibril ThT = inhibitors of human tau fibril formation, thioflavin T binding; P10636; recombinant tau K18 P301L (four-repeat tau fragment), heparin-induced fibrillization, ThT fluorescence; Potency, µM (top dose mostly 57.4 µM), without a hit: at the highest dose activity, negative = inhibition, actives largely listed as inhibitors; 270,000 compounds, 2.1% hits; note: potency is the fitted concentration of half-maximal effect; nearly all actives have a fitted effect of over 55% in size
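Recombinant human tau K18 fragment […] carrying P301L, 15 uM unlabeled plus 0.24 uM Alexa 594-labeled, was fibrillized with 20 uM heparin in 100 mM sodium acetate pH 7 for 6 hr at 37 C; 30 uM ThT fluorescence read after 1 hr.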
KDM4E inh = inhibitors of human JMJD2E histone demethylase | B2RXH2 | JMJD2E catalytic domain, FDH-coupled NADH fluorescence (FDH is formaldehyde dehydrogenase) | Potency, µM (titrated, usually from 57.1 µM), for inactives: top-dose activity change, negative = inhibition, most hits filed as inhibitors | 230,000 compounds, 1.6% hits | AID 2147; active = well fitted inhibition curve with a large enough effect, not every such curve was filed as active; inconclusive = small, poorly fitted or top-dose-only effect, or another doubt; inactive = no such curve, though single readings can be large or run the other way;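 note: potency is the fitted concentration of half-maximal effect; 0% = wells with enzyme and -100% = buffer wells without enzyme; nearly all actives have a fitted effect of over 50% in size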
Target sequence (B2RXH2 1-337 limits assumed): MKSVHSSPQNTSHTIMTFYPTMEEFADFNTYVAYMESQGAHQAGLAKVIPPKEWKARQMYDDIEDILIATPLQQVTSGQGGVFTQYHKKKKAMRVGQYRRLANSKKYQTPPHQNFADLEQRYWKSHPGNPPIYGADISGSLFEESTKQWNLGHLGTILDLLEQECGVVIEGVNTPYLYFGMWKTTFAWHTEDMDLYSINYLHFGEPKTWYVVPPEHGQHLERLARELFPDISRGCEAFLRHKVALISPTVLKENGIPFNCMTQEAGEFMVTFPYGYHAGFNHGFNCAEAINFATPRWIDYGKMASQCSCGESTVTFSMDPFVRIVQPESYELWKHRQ
FBPA coupling cs = coupling enzyme interference in Giardia aldolase counter-screen. coupling enzyme system counterscreen, AmpLite Red fluorescence. activity change, negative = inhibition, % at 58.2 µM, hits read low. 290,000 compounds, 0.67% hits. AID 2472; in the data active = activity change below about -30%
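Coupling enzymes only (glyceraldehyde-3-phosphate) + compound, at 57.5 uM final, 10 min RT; add substrate/coupling/AmpLite Red mix, 20 min RT; fluorescence ex 525/em 598 nm. Actives flag coupling-system interference.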
* = called active by the depositor; ? = inconclusive; . = no result given; [ ] = dose if it differs, or a comment. Unless noted, calls come from the whole dose curve; as a rule, active = well fitted curve in the direction sought with a large enough effect; inconclusive = small, poorly fitted or top-dose-only effect, or another doubt; inactive = no such curve, though single readings can be large; an effect the other way counts as inactive or inconclusive. Unless noted, % is set by controls: 0 for no effect and ±100 for the full control effect.

SMILES	Tau FP inhib	Tau fluor cs	Tau fibril ThT	KDM4E inh	FBPA coupling cs
C[C@@H](C1[C@@H](O)CC2C3C=CC4C[C@@H](O)CC[C@]4(C)[C@H]3CC[C@@]21C)[C@@H]1CCCCN1 (stereo partly specified)	1.4%	-3.9%	-7.8%	3.0%	-0.3
COc1cc(C(=O)NCCSc2c(C)[nH]c3ccccc23)cc(OC)c1OC	-3.3%	25.1µM*[quencher]	?	.	.
CCn1nc(C)c2c(-c3ccccc3)cc(=O)n(C(C)C(=O)NCCC(C)C)c21 (stereo unspecified)	3.3%	-5.1%	-13.8%	.	.
C=COC(=O)/C=C/C	.	.	.	.	-2.0
Clc1cccc(CNCCCSc2nnnn2-c2ccccc2)c1	-5.0%	-9.2%	2.0%	.	.
CCc1cc2c(nc1CC)CCN(CC/C(C)=N/O[C@@H](C)c1cn([C@@H]3COC[C@@H]3O)nn1)C2	-0.6%[11.6 µM]	-7.8%[11.6 µM]	-4.0%[11.5 µM]	.	4.3
Cc1cc(C)cc(NC2=C(N)C(=O)c3ccccc3C2=O)c1	.	.	.	.	-10.8
CCc1ccc(S(=O)(=O)c2nnn(-c3cccc(C)c3)c2N)cc1	-4.3%	?	-12.2%	.	.
Cc1ccc(CNc2nc(-c3cccs3)nc3ccccc23)cc1	39.8µM*	?	-13.8%	?	-1.7
COc1ccc(Nc2sc(C(=O)c3ccc(Cl)cc3)c(N)c2C(=O)Nc2ccccc2OC)cc1	-1.8%	?	22.4µM*	-3.0%	-0.2
O=C(O)c1ccc2ncsc2c1	-0.3%	7.6%	6.2%	14.1µM*	-0.9
COc1ccc(C(=O)c2sc(Nc3cccc(OC)c3)c(C(=O)Nc3cccc(C)c3C)c2N)cc1	-7.8%	?	17.8µM*	-28.9%	6.2
COc1ccc(OC)c(-c2csc(NC(=O)CSc3ccc(Br)cc3)n2)c1	?	?	-5.8%	-0.6%	1.6
CCOC(=O)c1c(C)[nH]c(C2=NNC(=Nc3ccccc3OC)SC2)c1C	-9.5%	?	7.94µM*	-6.3%	-1.0
Cc1[nH]c(=S)c(C#N)c2c1CCCC2	-15.6%	-16.2%	-14.5%	14.4%	2.8
O=C(Cc1ccccc1Nc1c(Cl)cccc1Cl)OCO/N=[N+](\[O-])N1CCCC1	.	.	.	.	-25.1
O=c1oc2ccccc2cc1-c1nc2c(s1)CCc1ccccc1-2	9.0%	4.3%	7.0%	-3.9%	-81.1*
Cc1cccc(NC(=O)c2c(Br)sc3c2CCCC3)c1	?	-9.4%	-7.1%	.	.
O=C(NC(=S)Nc1ccc(N2CCCCC2)cc1)c1cccs1	?	15.8µM*[quencher]	12.6µM*	0.4%	0.4
CCOC(=O)c1[nH]c(C)c(CCC(=O)N2CCN(c3cc(Cl)ccc3C)CC2)c1C	3.8%	-12.8%	?	.	.
COCCN=c1scc(-c2cc(OC)ccc2OC)n1/N=C/c1c[nH]c2ccccc12	-9.5%	7.94µM*[quencher]	?	?	-4.6
CC1=NN(c2ccccc2)C(=O)C1C=Nc1ccc(N(C)C)cc1 (stereo unspecified)	4.9%	?	7.94µM*	?	-12.3
O=C(/C=C/c1cccc([N+](=O)[O-])c1)NC(=S)Nc1ccccc1C(=O)O	?	-29.2%	17.8µM*	-3.7%	-13.7
N#C/C(=C\c1ccc(O)c(O)c1)C(=O)NCCCCc1ccccc1	1.7%	14.1µM*[quencher]	15.8µM*	4.47µM*	1.5
CSc1cccc(NC(=O)/C=C/c2cccc(Cl)c2)c1	?	12.6µM*[quencher]	18.5%	?	-4.2
SMILES	Tau FP inhib	Tau fluor cs	Tau fibril ThT	KDM4E inh	FBPA coupling cs
Cc1ccc(N=C2NC(=O)CS2)cc1	10.1%	7.5%	-3.9%	-0.7%	1.9
N#CC1=C2SCN(C3CCCCC3)CN2C(=O)CC1c1ccc(F)cc1 (stereo unspecified)	?	-10.9%	28.2µM*	.	.
CC(=O)Nc1ccc(NC2=CC(=O)c3ccccc3C2=O)cc1	.	.	.	.	-13.6
Cc1ccc(S(=O)(=O)N2CCCCC2)cc1NC(=O)Cc1c[nH]c2ccccc12	7.0%	?	-8.1%	3.9%	-1.9
Cc1cccc(NS(=O)(=O)c2ccc(NC(=O)N3CCCC3)cc2)c1	3.5%	-17.7%	-7.5%	.	.
CCCCNc1nc(C)nc2c1nc(-c1ccccc1)n2CCCN1CCCCC1C (stereo unspecified)	3.6%	2.5%	0.7%	?	1.0
CCN(Cc1ccccc1)S(=O)(=O)c1ccc(C(=O)Nc2nnc(C3CC3)o2)cc1	1.1%	-4.6%	-5.2%	14.1µM*	13.3
CC(=O)Nc1cccc(Nc2nc(-c3ccccc3)nc3ccccc23)c1	?	?	13.9%	?	-1.0
N#Cc1c(N)oc(-c2ccco2)c1-c1ccco1	-5.9%	?	14.1µM*	1.58µM*	-9.4
N#Cc1nc(-c2cccs2)oc1NCc1ccc(Cl)cc1	?	17.8µM*[quencher]	-10.0%	?	-0.2

Screening results: PubChem BioAssay, National Center for Advancing Translational Sciences (NCATS)
